# Screens (PubChem)
# A selection: hits, their analogues and other compounds. The true share with any hit is near 7.5%.
# TSHR antag – Antagonists of the Thyroid Stimulating Hormone Receptor: HTS campaign; activity change, negative = inhibition, % at 11.5 µM; AID 504810, 2011; Thyrotropin receptor (Homo sapiens), P16473; TSHR-expressing cells, TSH-stimulated cAMP HTRF, 2 h; hits give low values; 330,000 compounds, 0.2% hits;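 active means activity change below a set negative limit, meaning inhibition stronger than a set level, cut at about -70% in these data; inconclusive means activity change between two set negative limits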
#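 TSHR-expressing cells, 200/well, pre-treated with compound, then stimulated with EC80 TSH (4nM final) for 2 hours at 37 deg C. cAMP measured by competitive HTRF: anti-cAMP cryptate antibody in lysis buffer plus cAMP-d2, read after 30 minutes at room temperature.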
# RORgamma inh – qHTS for inhibitors of ROR gamma transcriptional activity; Nuclear receptor ROR-gamma (Mus musculus), P51450; Drosophila S2 Gal4-RORgamma UAS-luciferase reporter, 20 h; Potency, µM (highest dose often 53.6 µM), most hits filed as inhibitors; 310,000 compounds, 5.4% hits; AID 2551, 2010; further: nearly all actives have a fitted effect of over 60% in size
#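 Stable Schneider cell line, Gal4 DNA-binding domain fused to ROR gamma, UAS-luciferase. Cmpd 1 hr RT → CuSO4 700 uM final → 20 hr RT → luciferase reagent 10 min → luminescence.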
# Gal4-VP16 FLuc – VP16 counterscreen qHTS for inhibitors of ROR gamma transcriptional activity; Drosophila S2 Gal4-VP16 UAS-luciferase, luminescence, 20 h; Potency, µM (top dose mostly 53.6 µM), actives largely listed as inhibitors; 310,000 compounds, 3.5% hits; AID 2546, 2010;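 further: Gal4-VP16 expression switched on by copper sulfate through the metallothionein promoter; nearly all actives have a fitted effect of over 50% in size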
# ELG1 repair inh – qHTS screen for small molecules that inhibit ELG1-dependent DNA repair in human embryonic kidney (HEK293T) cells expressing luciferase-tagged ELG1; HEK293T ELG1-luciferase reporter, luminescence, 16 h; DNA damage induced by 5-fluorouridine; Potency, µM (doses to about 46.1 µM), most hits filed as inhibitors; 330,000 compounds, 2.3% hits; AID 504467, 2011; further: nearly all actives have a fitted effect of over 55% in size
#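 DMSO vehicle served as the neutral condition. Each well held 2,000 cells given 5-fluorouridine plus compound; after 16 hr at 37 °C/5% CO2, ONE-Glo was added and luciferase measured 30 min later.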
# B2AR arrestin – qHTS assay of beta-arrestin-biased ligands of beta2-adrenergic receptor; beta-arrestin recruitment to beta2AR, cell-based reporter; 330,000 compounds, 0.02% hits; Beta-2 adrenergic receptor (Homo sapiens), P07550; Potency, µM (titrated, usually from 46.1 µM), most hits filed as activators; further: nearly all actives have a fitted effect of over 65% in size
# Target sequence (P07550 whole entry, looked up): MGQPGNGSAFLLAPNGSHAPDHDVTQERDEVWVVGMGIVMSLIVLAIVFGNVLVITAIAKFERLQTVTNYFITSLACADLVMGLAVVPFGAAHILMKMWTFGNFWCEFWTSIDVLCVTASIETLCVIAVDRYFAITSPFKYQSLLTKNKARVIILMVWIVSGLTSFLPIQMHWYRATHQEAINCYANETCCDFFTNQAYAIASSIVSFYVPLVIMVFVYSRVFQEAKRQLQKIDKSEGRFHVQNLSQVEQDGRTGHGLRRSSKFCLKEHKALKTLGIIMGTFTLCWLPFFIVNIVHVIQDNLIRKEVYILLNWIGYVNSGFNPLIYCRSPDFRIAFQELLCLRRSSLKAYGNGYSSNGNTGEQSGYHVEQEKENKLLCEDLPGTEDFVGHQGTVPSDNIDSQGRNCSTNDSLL
# Numbers stand for hits; – = inactive; ? = inconclusive; · = no result shown; [ ] = dose if it differs, or a comment. Unless noted, the call rests on the fitted dose curve; in most records, active means well fitted curve in the direction sought with a large enough effect; inconclusive means small, poorly fitted or top-dose-only effect, or another doubt; inactive means no such curve, though single readings can be large; an effect the other way counts as inactive or inconclusive.
SMILES,TSHR antag,RORgamma inh,Gal4-VP16 FLuc,ELG1 repair inh,B2AR arrestin
CN(C(=S)NC(=O)CCCOc1ccc(Cl)cc1Cl)c1ccccc1,–,5.62µM,–,–,–
CCCCCCc1cc2cc(S(=O)(=O)c3ccc(F)c(Cl)c3)c(=O)oc2cc1O,–,?,3.98µM,?,–
CC(C)NS(=O)(=O)c1ccc(NC(=O)C(C)Oc2ccc(C(=O)c3ccccc3)cc2)cc1 (centres undefined),–,?,7.08µM,?,?
C/C(=N\NC(=S)Nc1cccc(C)c1)c1cc2ccccc2o1,–,2.5µM,?,–,–
COc1ccc(OC)c(NC(=O)c2cc(OC(C)=O)cc(C(=O)Nc3cc(OC)ccc3OC)c2)c1,–,–,–,?,–
O=C(COc1ccc(Cl)cc1)NNC(=S)NCc1ccccc1,–,1.1µM,5.6µM,?,–
O=C(NN=C1CCCCCC1)c1cc2ccccc2cc1O,–,?,?,–,–
COCCNC(=O)C1(C(F)(F)F)C/C(=C\Cc2ccccc2)CCCO1 (centres undefined),·,–,?,·,·
COC(=O)c1c(-c2ccccc2)csc1N,·,–,–,·,·
COc1ccc(-n2cc(-c3ccccc3)[n+]3c2CCCCC3)cc1,–,–,?,?,–
COc1cc(/C=N/NC(=O)COc2cccc(F)c2)ccc1OS(=O)(=O)c1ccc(C)cc1,–,–,–,18µM,–
O=[N+]([O-])c1cc(Cl)c(O)c2ncccc12,–,0.71µM,1.3µM,?,?
O=C1N[C@H](Cc2ccccc2)COC(=O)[C@@H](Cc2ccc(F)cc2)CC/C=C/C[C@H]1CC(=O)N(CCO)Cc1ccccc1,–,·,·,20.6µM,–
N#Cc1ccc(CN2CCCC3(CCN(S(=O)(=O)c4ccccc4)CC3)C2)cc1,·,–,–,·,·
Cc1cc(C)cc(-c2nnc(SCC(=O)c3c(N)n(C4CC4)c(=O)[nH]c3=O)o2)c1,–,·,·,–,–
Cc1cccc(NC(=S)NCc2ccc(F)cc2)c1C,–,3.55µM,5.01µM,–,–
CCN1CCCC1Cn1c(-c2ccccc2)nc2c(N(CCOC)CCOC)nc(C)nc21 (centres undefined),·,–,–,·,·
Cc1ccc(NC(=O)C(=O)c2c(-c3ccccc3)cc3ccccn23)cc1S(=O)(=O)N1CCOCC1,–,–,–,9.2µM,–
COc1ccc(CNC(=O)NCCc2c[nH]c3ccccc23)cc1,–,–,–,?,–
COC(=O)c1cc(C)nc2c1C(=O)C(=O)C=C2N1CCOCC1,–,·,·,5.17µM,–
COc1ccccc1C(=O)COC(=O)Cc1ccccc1F,–,·,·,?,–
CC(C)=NOCc1ccc(-c2cc(-c3ccccc3)no2)cc1,·,–[10 µM],–[10 µM],·,·
O=C(NNC1=NS(=O)(=O)c2ccccc21)c1ccc([N+](=O)[O-])cc1,–,13µM,?,–,–
CC(C)CCN1CCc2nc(COc3ccccc3)c3c(c2C1)COC(C)C3 (centres undefined),·,–[10 µM],–[10 µM],·,·
